Screening data (PubChem)
An excerpt weighted towards active compounds, which were near 0.91% of everything screened.
TRb-SRC2 inh = inhibitors of human thyroid hormone receptor beta-SRC2 interaction. AID 1469. TRbeta-SRC2 peptide binding, fluorescence polarization; receptor liganded with 1 µM T3. Potency, µM (doses to about 106 µM), for the others: at the highest dose activity change, negative = inhibition, actives largely listed as inhibitors. P10828. actives 0.065% (n = 280,000);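 further: plate controls were bound peptide for no effect and peptide without receptor for full effect; nearly all actives have a fitted effect of over 50% in size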
Target sequence (P10828 whole entry, looked up): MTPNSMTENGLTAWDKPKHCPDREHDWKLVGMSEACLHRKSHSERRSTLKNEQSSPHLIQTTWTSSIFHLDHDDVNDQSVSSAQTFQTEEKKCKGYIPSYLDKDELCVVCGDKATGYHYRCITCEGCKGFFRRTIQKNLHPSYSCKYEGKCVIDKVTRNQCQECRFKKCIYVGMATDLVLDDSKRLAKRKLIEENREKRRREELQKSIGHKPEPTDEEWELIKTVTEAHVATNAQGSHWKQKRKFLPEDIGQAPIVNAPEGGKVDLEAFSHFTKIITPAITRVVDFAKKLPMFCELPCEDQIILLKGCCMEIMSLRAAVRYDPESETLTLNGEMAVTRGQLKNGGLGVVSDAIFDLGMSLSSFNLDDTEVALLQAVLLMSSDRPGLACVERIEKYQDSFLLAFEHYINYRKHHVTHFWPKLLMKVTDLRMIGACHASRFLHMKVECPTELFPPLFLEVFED
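Quantitative HTS by FP: 0.6 uM TRb LBD, 20 nM labeled SRC2 20-mer, 1 uM T3, 5% DMSO; 5 hr ambient incubation; % activity per concentration and potencies from concentration series.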
TR SRC2 fluor cs = Texas Red fluorescence interference in TRb-SRC2 counter-screen; actives 0.29% (n = 280,000); AID 1479; Potency, µM (highest dose often 106 µM), without a hit: top-dose fluorescence change, negative = quenching; TRb/SRC2 Texas Red total fluorescence interference; active means well fitted curve in either direction with a large enough effect; inconclusive means small, poorly fitted or top-dose-only effect
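Human TRβ ligand-binding domain (0.6 uM) and Texas Red SRC2 peptide (20 nM) in Tris buffer with 1 uM T3 and 5% DMSO were incubated with pinned compound for 5 hr at ambient temperature. Total fluorescence was computed as S + 2P (555/632 nm).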
WRN inhibitor = WRN helicase (human) inhibition; WRN helicase unwinding, fluorescent forked duplex, kinetic; Q14191; Potency, µM (top dose mostly 114 µM), for inactives: top-dose activity change, negative = inhibition, usual class: inhibitors; actives 0.46% (n = 360,000); AID 651768; further: nearly all actives have a fitted effect of over 55% in size
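WRN at 20 nM final was preincubated with compound for 15 min at room temperature; reaction started with 100 nM forked duplex oligonucleotide carrying fluorophore and quencher plus 2 mM ATP (final). Unwinding followed kinetically by red fluorescence (ex 525/em 598 nm).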
BLM inh = Bloom syndrome helicase (human) inhibition. P54132. recombinant BLM DNA unwinding, fluorescence dequenching. Potency, µM (titrated, usually from 56.1 µM), inactives show top-dose activity change, negative = inhibition, usual class: inhibitors. actives 0.2% (n = 350,000). AID 2528;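 further: plate controls were vehicle for no effect and no enzyme for full effect; nearly all actives have a fitted effect of over 35% in size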
RECQ1 helicase = inhibitors of human RECQ1 DNA helicase. P46063. RECQ1 DNA unwinding, red fluorescence kinetic read. Potency, µM (series often up to 57.3 µM), without a hit: top-dose activity, negative = inhibition, usual class: inhibitors. actives 0.54% (n = 240,000);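 further: plate controls were vehicle for no effect and no enzyme for full effect; nearly all actives have a fitted effect of over 30% in size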
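RECQ1T1 50 nM; forked duplex (20 bp + 30-nt ss tails) 200 nM, ATP 2 mM final; pH 8.0, 2 mM MgCl2, 2.5 ug/ml poly(dI-dC); 15 min compound preincubation; discontinuous kinetic read over 2 h at RT.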
APEX1 inh = APE1 (human) endonuclease inhibition; Potency, µM (highest dose often 65.8 µM), inactives show top-dose activity change, negative = inhibition, actives largely listed as inhibitors; AID 2517; recombinant APE1, TAMRA/BHQ-2 abasic DNA cleavage fluorescence; actives 0.35% (n = 350,000);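 further: plate controls were vehicle for no effect and reference inhibitor for full effect; nearly all actives have a fitted effect of over 55% in size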
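Activity was derived from the fluorescence gain between first and third kinetic reads (60 s intervals, ex 525/em 598 nm) after 50 nM THF-abasic TAMRA/BHQ-2 duplex was added to 0.75 nM APE1 preincubated 15 min with compound.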
An asterisk follows results filed as active; i = inactive; ? = inconclusive; . = not tested or not shown; [ ] = another dose, or the depositor's remark. Unless noted, the call rests on the fitted dose curve; in most records, active means well fitted curve in the direction sought with a large enough effect; inconclusive means small, poorly fitted or top-dose-only effect, or another doubt; inactive means no such curve, though single readings can be large; an effect the other way counts as inactive or inconclusive. Unless noted, on the % scale 0 is the no-effect control and ±100 the full control effect; potency means the concentration at half of the fitted maximal effect.

SMILES	TRb-SRC2 inh	TR SRC2 fluor cs	WRN inhibitor	BLM inh	RECQ1 helicase	APEX1 inh
Oc1cccc(Cl)c1Cl	7.3%	1.4%	.	.	-7.0%	-5.9%
COc1cccc(N2C(=O)NC(=O)/C(=C/c3ccc4c(c3)Cc3ccccc3-4)C2=O)c1	1.1%	0.7%	44.7µM*	3.3%	-0.7%	1.0%
COc1cccc(N2C(=O)NC(=O)/C(=C/c3ccc([N+](=O)[O-])s3)C2=O)c1	16.6%	1.3%	35.5µM*	-1.2%	?	?
CON(C)C(=O)Nc1ccc(Cl)c(Cl)c1	0.1%[201 µM]	-2.5%[201 µM]	.	.	.	.
O=C1NC(=O)N(c2ccccc2)C(=O)/C1=C/c1ccc(Sc2ccccc2)o1	?	22.0%	44.7µM*	-6.2%	-19.0%	-3.5%
Cc1ccc(-c2nc3ccccc3c(=O)n2-c2cc(C)ccn2)cc1	1.3%	-5.3%	8.7%	-4.5%	-4.0%	1.6%
COc1ccccc1N1C(=O)NC(=O)/C(=C/c2ccc([N+](=O)[O-])s2)C1=O	8.6%	-5.6%	35.5µM*	-13.8%	-25.9%	-11.9%
O=[N+]([O-])Nc1nccn1Cc1ccc(Cl)nc1	-2.2%[201 µM]	-0.8%[201 µM]	.	.	.	.
C=CCN1C(=O)NC(=O)/C(=C/c2cc3c4c(c2)CCCN4CCC3)C1=O	0.4%	-1.0%	-28.7%	?	31.6µM*	?
CC1=C2[C@@H]3OC(=O)[C@@H](C)[C@@H]3CC[C@]2(C)C=CC1=O	-0.8%	-0.2%	.	3.8%[21.4 µM]	-3.1%[25.9 µM]	.
Cc1cccc(N2C(=O)NC(=O)/C(=C/c3ccc(-c4ccc(C(=O)O)c(Cl)c4)o3)C2=O)c1	0.4%	-1.6%	.	-5.4%	1.9%	4.6%
Cc1cc(/C=C2\C(=O)NC(=O)N(c3ccc(Cl)cc3)C2=O)c(C)n1-c1cccc(C(=O)O)c1	.	.	?	-6.2%	.	-25.3%
CCCCC(CC)COC(=O)Cl (stereo not given)	1.8%[201 µM]	1.2%[201 µM]	.	.	.	.
CCOP(=S)(OCC)Oc1ccc(S(C)=O)cc1 (stereo not given)	-5.1%[201 µM]	-1.0%[201 µM]	.	.	.	.
Cc1cc(C=C2C(=O)N(C)C(=S)N(C)C2=O)c(C)n1-c1ccncc1	15.9%	11.1%	?	-8.6%	25.1µM*	-4.3%
C/C1=C\[C@@H](C)C/C=C/[C@H]2[C@@H]3O[C@]3(C)[C@@H](C)[C@H]3[C@H](Cc4c[nH]c5ccccc45)NC(=O)[C@]32C(=O)/C=C/C(=O)[C@@H]1O	-10.7%	-0.9%	-3.7%	-15.1%	i	15.8µM*
CCOc1cccc(N2C(=O)/C(=C/c3ccco3)C(=O)NC2=S)c1	.	.	35.5µM*	28.2µM*	.	10.6µM*
COc1ccc(CN2C(=O)NC(=O)/C(=C/c3ccc([N+](=O)[O-])s3)C2=O)cc1	16.2%	-3.0%	39.8µM*	-21.8%	31.6µM*	?
N#CC(CCc1ccc(Cl)cc1)(Cn1cncn1)c1ccccc1 (stereo not given)	0.1%[201 µM]	1.1%[201 µM]	.	.	.	.
O=C1NC(=S)NC(=O)C1=Cc1cccn1-c1ccc(O)cc1	-7.3%	-3.7%	44.7µM*	-29.6%	-10.6%	?
COc1ccc(/C=C2/C(=O)NC(=O)N(c3ccccc3)C2=O)cc1CN1C(=O)c2ccccc2C1=O	-4.8%	-4.8%	-7.9%	-3.0%	3.1%	4.8%
Cc1ccc(C)c2ccccc12	-0.6%[201 µM]	1.6%[201 µM]	.	.	.	.
COc1ccc(-n2c(O)c(/C=C/C=Nc3ccccc3)c(=O)[nH]c2=O)cc1	-1.1%	3.3%	?	28.2µM*	?	10.6%
Cc1cc(C(C#N)c2ccc(Cl)cc2)c(Cl)cc1NC(=O)c1cc(I)cc(I)c1O (stereo not given)	?	44.7µM*[quencher]	-28.3%	?	.	-28.9%
